# Measured values published in the supplement of paper PMC8728848.
# About 410 targets per protein were measured; listed, in parts, are those with the strongest signals and a random draw of the rest.
# B1: PX9961T-pdi-555-33-555 (Parabacteroides distasonis) (protein)
# chain: FDEETAFQSPTLVYVNTVASLYNNMFKIMGNDRHVYDLNTFSSDEAMLPCRIGDWEDGGLWQNIFLHRWGTMNDLTKNSWDFLYEQIGKCNQSVDKLQAFAEEQPDVEYFKVYLEEVRAVRAFFYYELLDLFARVPLVTSSTTPMSEVKQSERSVVFNFVRSELEEALPYLSDNRSNQKGEYYGRITKPVAYMILAKLALNAEVYADDNWTDGNRPAGKNIKFTVDGKEMNAWEATIAYVDKLEALGYKLQGNFSENFAVANETSVENIFTVPMDPVAYPDAKDYNLVRTRHYDHATAYGQSGWNGSCATVKAMNVFKFGTADEDPRCKLTYFTGEVTGPDGKTIYTEWDGQKVPLKYEPNAPKVYMDASDGLLVKTAGARMAKYEFDQNAQDGGNLHGNDCVIFRFADALLMKAEAKIRLGQNGDDEVNQVRNRVGAKPLQNVTLDTLLDERMLELAWEGVRRQDLIRFGKFTEATVDRYVGVKHFASSLDYQEDKTGYTTVFSIYADILSLNPNLTQNPGY
# Columns and labels:
# Assay in all cases: glycan array binding signal (z-score within array); higher = stronger binding
# Conditions in all cases: glycan notation: IUPAC condensed, linker removed
# [1] = molecular target: Fuc(a1-2)Gal(b1-4)GlcNAc(b1-2)Man(a1-3)[Fuc(a1-2)Gal(b1-4)GlcNAc(b1-2)Man(a1-6)]Man(b1-4)GlcNAc(b1-4)GlcNAc
# Method in brief: (§1)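 The binding signal is a Z-score computed within each array and averaged over linkers. Arrays of the same protein sequence at different concentrations or buffers were also averaged together. Data originate from 3228 arrays in the Consortium for Functional Glycomics database, kept only where the protein sequence was available.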
# [2] = molecular target: Fuc(a1-2)Gal(b1-4)[Fuc(a1-3)]GlcNAc(b1-2)Man(a1-3)[Fuc(a1-2)Gal(b1-4)[Fuc(a1-3)]GlcNAc(b1-2)Man(a1-6)]Man(b1-4)GlcNAc(b1-4)[Fuc(a1-6)]GlcNAc
# Method in brief: as §1
# [3] = molecular target: Fuc(a1-2)Gal(b1-4)[Fuc(a1-3)]GlcNAc(b1-3)GalNAc
# Method in brief: as §1
# [4] = molecular target: Fuc(a1-2)Gal3S(b1-4)GlcNAc
# Method in brief: as §1
# Fuc(a1-2)Gal6S(b1-4)Glc = molecular target: Fuc(a1-2)Gal6S(b1-4)Glc
# Method in brief: as §1
# [5] = molecular target: Fuc(a1-2)[GalNAc(a1-3)]Gal(b1-4)GlcNAc(b1-2)Man(a1-3)[Fuc(a1-2)[GalNAc(a1-3)]Gal(b1-4)GlcNAc(b1-2)Man(a1-6)]Man(b1-4)GlcNAc(b1-4)[Fuc(a1-6)]GlcNAc
# Method in brief: as §1
# [6] = molecular target: Fuc(a1-3)[Gal(b1-4)]GlcNAc(b1-2)Man(a1-3)[Fuc(a1-3)[Gal(b1-4)]GlcNAc(b1-2)Man(a1-6)]Man(b1-4)GlcNAc(b1-4)[Fuc(a1-6)]GlcNAc
# Method in brief: as §1
# Gal(a1-3)Gal(b1-4)GlcNAc = molecular target: Gal(a1-3)Gal(b1-4)GlcNAc
# Method in brief: as §1
# [7] = molecular target: Gal(a1-3)Gal(b1-4)GlcNAc(b1-2)Man(a1-3)[Gal(a1-3)Gal(b1-4)GlcNAc(b1-2)Man(a1-6)]Man(b1-4)GlcNAc(b1-4)GlcNAc
# Method in brief: as §1
# [8] = molecular target: Gal(a1-4)Gal(b1-3)GlcNAc(b1-2)Man(a1-3)[Gal(a1-4)Gal(b1-3)GlcNAc(b1-2)Man(a1-6)]Man(b1-4)GlcNAc(b1-4)GlcNAc
# Method in brief: as §1
# [9] = molecular target: Gal(a1-4)Gal(b1-4)GlcNAc(b1-2)Man(a1-3)[Gal(a1-4)Gal(b1-4)GlcNAc(b1-2)Man(a1-6)]Man(b1-4)GlcNAc(b1-4)GlcNAc
# Method in brief: as §1
# Gal(b1-3)Gal(b1-4)GlcNAc = molecular target: Gal(b1-3)Gal(b1-4)GlcNAc
# Method in brief: as §1
# [10] = molecular target: Gal(b1-3)GalNAc(b1-3)Gal(a1-4)Gal(b1-4)Glc
# Method in brief: as §1
# Gal(b1-3)GlcNAc(b1-2)Man = molecular target: Gal(b1-3)GlcNAc(b1-2)Man
# Method in brief: as §1
# [11] = molecular target: Gal(b1-3)GlcNAc(b1-2)Man(a1-3)[Gal(b1-3)GlcNAc(b1-2)Man(a1-6)]Man(b1-4)GlcNAc(b1-4)GlcNAc
# Method in brief: as §1
# [12] = molecular target: Gal(b1-3)[Fuc(a1-4)]GlcNAc(b1-2)Man(a1-3)[Gal(b1-3)[Fuc(a1-4)]GlcNAc(b1-2)Man(a1-6)]Man(b1-4)GlcNAc(b1-4)[Fuc(a1-6)]GlcNAc
# Method in brief: as §1
# [13] = molecular target: Gal(b1-4)GalNAc(a1-3)[Fuc(a1-2)]Gal(b1-4)GlcNAc
# Method in brief: as §1
# [14] = molecular target: Gal(b1-4)GlcNAc(b1-2)Man(a1-3)Man(b1-4)GlcNAc(b1-4)GlcNAc
# Method in brief: as §1
# [15] = molecular target: Gal(b1-4)GlcNAc(b1-2)Man(a1-3)[Gal(b1-4)GlcNAc(b1-2)Man(a1-6)]Man(b1-4)GlcNAc(b1-4)[Fuc(a1-6)]GlcNAc
# Method in brief: as §1
# [16] = molecular target: Gal(b1-4)GlcNAc(b1-2)Man(a1-6)[GlcNAc(b1-2)Man(a1-3)]Man(b1-4)GlcNAc(b1-4)GlcNAc
# Method in brief: as §1
# [17] = molecular target: Gal(b1-4)GlcNAc(b1-2)[Gal(b1-4)GlcNAc(b1-6)]Man(a1-6)[Gal(b1-4)GlcNAc(b1-2)Man(a1-3)]Man(b1-4)GlcNAc(b1-4)GlcNAc
# Method in brief: as §1
# [18] = molecular target: Gal(b1-4)GlcNAc(b1-3)Gal(b1-4)GlcNAc(b1-2)Man(a1-3)[Gal(b1-4)GlcNAc(b1-3)Gal(b1-4)GlcNAc(b1-2)Man(a1-6)]Man(b1-4)GlcNAc(b1-4)[Fuc(a1-6)]GlcNAc
# Method in brief: as §1
# [19] = molecular target: Gal(b1-4)GlcNAc(b1-3)Gal(b1-4)GlcNAc(b1-2)[Gal(b1-4)GlcNAc(b1-3)Gal(b1-4)GlcNAc(b1-6)]Man(a1-6)[Gal(b1-4)GlcNAc(b1-3)Gal(b1-4)GlcNAc(b1-2)Man(a1-3)]Man(b1-4)GlcNAc(b1-4)GlcNAc
# Method in brief: as §1
# [20] = molecular target: Gal(b1-4)GlcNAc(b1-3)Gal(b1-4)GlcNAc(b1-3)Gal(b1-4)GlcNAc(b1-3)Gal(b1-4)GlcNAc(b1-2)Man(a1-3)[Gal(b1-4)GlcNAc(b1-3)Gal(b1-4)GlcNAc(b1-3)Gal(b1-4)GlcNAc(b1-3)Gal(b1-4)GlcNAc(b1-2)Man(a1-6)]Man(b1-4)GlcNAc(b1-4)[Fuc(a1-6)]GlcNAc
# Method in brief: as §1
# [21] = molecular target: Gal(b1-4)GlcNAc(b1-3)[GlcNAc(b1-6)]Gal(b1-4)GlcNAc
# Method in brief: as §1
# Gal6S(b1-4)Glc6S = molecular target: Gal6S(b1-4)Glc6S
# Method in brief: as §1
# Glc(a1-6)Glc(a1-6)Glc = molecular target: Glc(a1-6)Glc(a1-6)Glc
# Method in brief: as §1
# [22] = molecular target: GlcNAc(a1-4)Gal(b1-4)GlcNAc(b1-3)Gal(b1-4)GlcNAc
# Method in brief: as §1
# [23] = molecular target: GlcNAc(b1-2)Man(a1-3)[GlcNAc(b1-4)][GlcNAc(b1-2)Man(a1-6)]Man(b1-4)GlcNAc(b1-4)GlcNAc
# Method in brief: as §1
# [24] = molecular target: GlcNAc(b1-3)Gal(b1-4)GlcNAc(b1-3)Gal(b1-4)GlcNAc(b1-2)[GlcNAc(b1-3)Gal(b1-4)GlcNAc(b1-3)Gal(b1-4)GlcNAc(b1-6)]Man(a1-6)[GlcNAc(b1-3)Gal(b1-4)GlcNAc(b1-3)Gal(b1-4)GlcNAc(b1-2)Man(a1-3)]Man(b1-4)GlcNAc(b1-4)[Fuc(a1-6)]GlcNAc
# Method in brief: as §1
binder,measurement,setting,value
B1,glycan array binding signal (z-score),[1],1.91
same,glycan array binding signal (z-score),[2],0.323
same,glycan array binding signal (z-score),[3],-0.359
same,glycan array binding signal (z-score),[4],-0.354
same,glycan array binding signal (z-score),Fuc(a1-2)Gal6S(b1-4)Glc,-0.589
same,glycan array binding signal (z-score),[5],2.12
same,glycan array binding signal (z-score),[6],-0.637
same,glycan array binding signal (z-score),Gal(a1-3)Gal(b1-4)GlcNAc,0.037
same,glycan array binding signal (z-score),[7],0.963
same,glycan array binding signal (z-score),[8],2.7
same,glycan array binding signal (z-score),[9],1.51
same,glycan array binding signal (z-score),Gal(b1-3)Gal(b1-4)GlcNAc,-0.663
same,glycan array binding signal (z-score),[10],-0.576
same,glycan array binding signal (z-score),Gal(b1-3)GlcNAc(b1-2)Man,0.661
same,glycan array binding signal (z-score),[11],-0.248
same,glycan array binding signal (z-score),[12],-0.151
same,glycan array binding signal (z-score),[13],-0.527
same,glycan array binding signal (z-score),[14],-0.441
same,glycan array binding signal (z-score),[15],0.171
same,glycan array binding signal (z-score),[16],-0.306
same,glycan array binding signal (z-score),[17],-0.161
same,glycan array binding signal (z-score),[18],0.672
same,glycan array binding signal (z-score),[19],1.53
same,glycan array binding signal (z-score),[20],0.109
same,glycan array binding signal (z-score),[21],-0.222
same,glycan array binding signal (z-score),Gal6S(b1-4)Glc6S,-0.372
same,glycan array binding signal (z-score),Glc(a1-6)Glc(a1-6)Glc,0.357
same,glycan array binding signal (z-score),[22],-0.402
same,glycan array binding signal (z-score),[23],-0.416
same,glycan array binding signal (z-score),[24],-0.298
